Results on 9 molecules are retold here after PubChem BioAssay (NCI).

Assay [1] in a line: NCI Yeast Anticancer Drug Screen. Data for the rad50 strain (AID 155).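 Also: 0% = growth of vehicle-only cultures of the same strain.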 Conditions: S. cerevisiae rad50 strain growth inhibition, hits give high values. The procedure, abridged:
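Yeast carrying a defined DNA repair defect were exposed to test compounds, and growth was compared with vehicle-treated controls to give percent inhibition.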

Assay [2] can be described thus: NCI Yeast Anticancer Drug Screen. Data for the mec2-1 strain (AID 157). Conditions: S. cerevisiae mec2-1 strain, hits give high values. The procedure, abridged: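 Yeast mec2-1 mutant treated with compound. Readout: growth inhibition vs vehicle controls.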
A short description of assay [3]: NCI Yeast Anticancer Drug Screen. Data for the sgs1 mgt1 strain (AID 161).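 Also: 0% = growth of cultures given vehicle only.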 Conditions: S. cerevisiae sgs1 mgt1 strain, hits give high values. The procedure, abridged: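 Mutant yeast exposed to compound; growth scored against vehicle-only wells.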
Assay [4] can be described thus: NCI Yeast Anticancer Drug Screen. Data for the cln2 rad14 strain (AID 165).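 Also: 0% = growth equal to vehicle treated cultures.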 The following applies: S. cerevisiae cln2 rad14 strain, hits give high values. The procedure, abridged:
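cln2 rad14 yeast strain; compound exposure; growth inhibition read vs vehicle controls.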

Assay [5] can be described thus: NCI Yeast Anticancer Drug Screen. Data for the bub3 strain (AID 167). Conditions: S. cerevisiae bub3 mutant strain, hits give high values. The procedure, abridged: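 Compounds were applied to a genetically altered yeast strain carrying a cell-cycle control defect. Growth inhibition was scored against vehicle-treated controls.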
Assay [6] can be described thus: NCI Yeast Anticancer Drug Screen. Data for the mlh1 rad18 strain (AID 175). The following applies: S. cerevisiae mlh1 rad18 strain growth inhibition, hits give high values. In a few lines: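 Yeast w/ defined DNA-repair lesions; compound exposure; growth vs vehicle controls → % inhibition.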
The mark [7] stands for this setting: at 5.0 µM (retest, dose inferred, filed as 0.5).
Setting [8] is: at 50.0 µM (retest, dose inferred, filed as 5.0).

Compounds without any hit were thinned out: in the full panel of roughly 79,000, 15% have a hit. Unmarked numbers belong to inactive results. Calls of active or inactive are those of the source. Rule as the data show it: active = growth inhibition above about 70%; inactive = the rest.

`O=C1c2cc(Br)ccc2NC1(c1c[nH]c2ccccc12)c1c[nH]c2ccccc12`: the growth inhibition in assay [1] (setting [7]) is 98% (active); in assay [1] (setting [8]), 95% (active); in assay [1] (at 50.0 µM) it was 91.8% (active); in assay [2] (setting [7]), 58%; in assay [2] (setting [8]), 90% (active); in assay [2] (at 50.0 µM) it was 94.8% (active). Further, the growth inhibition in assay [3] (setting [7]) is 99% (active); in assay [3] (setting [8]), 96% (active); in assay [3] (at 50.0 µM) it was 94.6% (active); in assay [4] (setting [7]) it was 98% (active); in assay [4] (setting [8]), 94% (active); in assay [4] (at 50.0 µM) it was 93.2% (active). In addition, the growth inhibition in assay [5] (setting [7]) was 95% (active); in assay [5] (setting [8]) it was 95% (active); in assay [5] (at 50.0 µM), 93.8% (active); in assay [6] (setting [7]), 99% (active); in assay [6] (setting [8]), 95% (active); in assay [6] (at 50.0 µM), 92.8% (active).

Take `O=C(O)C1OC(Oc2ccc3oc4ccccc4c(=O)c3c2)C(O)C(O)C1O` (configuration not stated): the growth inhibition in assay [1] (setting [7]) is -23%; in assay [1] (setting [8]) it was 91% (active); in assay [1] (at 50.0 µM) it was 48.8%; in assay [2] (setting [7]) it was 3%; in assay [2] (setting [8]) it was 33%; in assay [2] (at 50.0 µM), 40.2%. Also, the growth inhibition in assay [3] (setting [7]) is -1%; in assay [3] (setting [8]) it was 48%; in assay [3] (at 50.0 µM), 30.8%; in assay [4] (setting [7]) it was 4%; in assay [4] (setting [8]), 15%; in assay [4] (at 50.0 µM), 56.5%. Also, the growth inhibition in assay [5] (setting [7]) is 10%; in assay [5] (setting [8]) it was 64%; in assay [5] (at 50.0 µM) it was 47.1%; in assay [6] (setting [7]), 7%; in assay [6] (setting [8]) it was 39%; in assay [6] (at 50.0 µM), 57.9%.

As for `COc1ccc(N=Cc2ccccc2O)cc1`, the growth inhibition in assay [1] (setting [7]) is -9%; in assay [1] (setting [8]), -57%; in assay [1] (at 50.0 µM) it was 8.1%; in assay [2] (setting [7]) it was 0%; in assay [2] (setting [8]), -33%; in assay [2] (at 50.0 µM) it was -8%. The growth inhibition is -8% in assay [3] (setting [7]); -36% in assay [3] (setting [8]); 2.65% in assay [3] (at 50.0 µM); -4% in assay [4] (setting [7]); -24% in assay [4] (setting [8]); 40.9% in assay [4] (at 50.0 µM). Besides, the growth inhibition in assay [5] (setting [7]) was -27%; in assay [5] (setting [8]) it was -118%; in assay [5] (at 50.0 µM), -5.25%; in assay [6] (setting [7]), -7%; in assay [6] (setting [8]), -45%; in assay [6] (at 50.0 µM) it was -26.1%.

Take `O=C(O)C1C(c2ccccc2)=C1c1ccccc1`: the growth inhibition in assay [1] (setting [7]) was -7%; in assay [1] (setting [8]), 22%; in assay [1] (at 50.0 µM) it was 73.8% (active); in assay [2] (setting [7]), 0%; in assay [2] (setting [8]) it was 7%; in assay [2] (at 50.0 µM), 56.4%. The growth inhibition in assay [3] (setting [7]) is 10%; in assay [3] (setting [8]) it was 41%; in assay [3] (at 50.0 µM), 59.6%; in assay [4] (setting [7]), -44%; in assay [4] (setting [8]) it was -3%; in assay [4] (at 50.0 µM), 57.8%. Moreover, the growth inhibition in assay [5] (setting [7]) is -22%; in assay [5] (setting [8]), 7%; in assay [5] (at 50.0 µM) it was 39.2%; in assay [6] (setting [7]), -12%; in assay [6] (setting [8]), 12%; in assay [6] (at 50.0 µM) it was 46.5%.

For the molecule `Nc1cn(C2OC(CC(c3ccccc3)(c3ccccc3)c3ccccc3)C(O)C2O)c(=O)[nH]c1=O` (configuration not stated), the growth inhibition in assay [1] (setting [7]) was 99% (active); in assay [1] (setting [8]), 99% (active); in assay [1] (at 50.0 µM), 39%; in assay [2] (setting [7]), 97% (active); in assay [2] (setting [8]), 97% (active); in assay [2] (at 50.0 µM), 34.9%. Also, the growth inhibition in assay [3] (setting [7]) is 99% (active); in assay [3] (setting [8]), 99% (active); in assay [3] (at 50.0 µM) it was 42.1%; in assay [4] (setting [7]) it was 96% (active); in assay [4] (setting [8]), 96% (active); in assay [4] (at 50.0 µM) it was 37.5%. In addition, the growth inhibition in assay [5] (setting [7]) was 66%; in assay [5] (setting [8]), 66%; in assay [5] (at 50.0 µM), 46.5%; in assay [6] (setting [7]), 97% (active); in assay [6] (setting [8]), 97% (active); in assay [6] (at 50.0 µM) it was 34.6%.

As to `O=c1ccnc(Sc2ccc([N+](=O)[O-])cc2[N+](=O)[O-])[nH]1`, the growth inhibition in assay [1] (setting [7]) is 16%; in assay [1] (setting [8]) it was 94% (active); in assay [1] (at 50.0 µM), 47.2%; in assay [2] (setting [7]) it was 8%; in assay [2] (setting [8]), 94% (active); in assay [2] (at 50.0 µM) it was 54.6%. For the same molecule, the growth inhibition in assay [3] (setting [7]) was 2%; in assay [3] (setting [8]), 87% (active); in assay [3] (at 50.0 µM), 84% (active); in assay [4] (setting [7]), 1%; in assay [4] (setting [8]), 74% (active); in assay [4] (at 50.0 µM), 59.1%. Besides, the growth inhibition in assay [5] (setting [7]) is -1%; in assay [5] (setting [8]), 92% (active); in assay [5] (at 50.0 µM), 52.5%; in assay [6] (setting [7]), 2%; in assay [6] (setting [8]), 93% (active); in assay [6] (at 50.0 µM), 49.6%.

Turning to `Cc1ccc(C(O)CCN2CCOCC2)c(C)c1` (configuration not stated), the growth inhibition in assay [1] (setting [7]) is 26%; in assay [1] (setting [8]) it was 69%; in assay [1] (at 50.0 µM), 81.5% (active); in assay [2] (setting [7]), 30%; in assay [2] (setting [8]), 61%; in assay [2] (at 50.0 µM) it was 45.1%. For the same molecule, the growth inhibition is 44% in assay [3] (setting [7]); 68% in assay [3] (setting [8]); 78% (active) in assay [3] (at 50.0 µM); 44% in assay [4] (setting [7]); 71% (active) in assay [4] (setting [8]); 57.2% in assay [4] (at 50.0 µM). Moreover, the growth inhibition in assay [5] (setting [7]) was 43%; in assay [5] (setting [8]), 82% (active); in assay [5] (at 50.0 µM), 70%; in assay [6] (setting [7]) it was 23%; in assay [6] (setting [8]) it was 65%; in assay [6] (at 50.0 µM), 69.2%.

As for `CC(C)/C=C1\CCOC1=O`, the growth inhibition was 0% in assay [1] (setting [7]); 9% in assay [1] (setting [8]); 36.3% in assay [1] (at 50.0 µM); -3% in assay [2] (setting [7]); 1% in assay [2] (setting [8]); 14.8% in assay [2] (at 50.0 µM). Further, the growth inhibition in assay [3] (setting [7]) was 1%; in assay [3] (setting [8]), 5%; in assay [3] (at 50.0 µM), 39.8%; in assay [4] (setting [7]) it was 5%; in assay [4] (setting [8]), 3%; in assay [4] (at 50.0 µM), 44.5%. Also, the growth inhibition in assay [5] (setting [7]) is -3%; in assay [5] (setting [8]) it was 4%; in assay [5] (at 50.0 µM), -0.55%; in assay [6] (setting [7]) it was 0%; in assay [6] (setting [8]), 6%; in assay [6] (at 50.0 µM), 21.7%.

In the case of `O=C1CCC(c2ccccc2)=NN1c1nc2ccccc2s1`, the growth inhibition in assay [1] (setting [7]) is 5%; in assay [1] (setting [8]) it was 90% (active); in assay [1] (at 50.0 µM) it was 98.3% (active); in assay [2] (setting [7]), -3%; in assay [2] (setting [8]), 79% (active); in assay [2] (at 50.0 µM), 99.2% (active). For the same molecule, the growth inhibition in assay [3] (setting [7]) is 0%; in assay [3] (setting [8]) it was 85% (active); in assay [3] (at 50.0 µM), 99.2% (active); in assay [4] (setting [7]) it was -3%; in assay [4] (setting [8]), 83% (active); in assay [4] (at 50.0 µM) it was 99% (active). For the same molecule, the growth inhibition is -6% in assay [5] (setting [7]); 95% (active) in assay [5] (setting [8]); 99.3% (active) in assay [5] (at 50.0 µM); 4% in assay [6] (setting [7]); 93% (active) in assay [6] (setting [8]); 99.5% (active) in assay [6] (at 50.0 µM).
